Assay [1] is described as follows: BET inhibitor-based combinations targeting novel dependencies in MECOM-rearranged (r) AML: SET-2 cell line (AID 2202231). Also: nearly all actives have a fitted effect of over 35% in size. Also: potency is read from the fitted curve at half-maximal effect.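 As to viability: plate controls were DMSO treated cells for no effect and wells without cells for full effect.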 The following applies: SET-2 AML cells viability, CellTiter-Glo luminescence, 48 h; viability: stronger effect = lower value, concentration not given here. In outline: (§1)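 Luminescent ATP readout (CellTiter-Glo) after 48 hr drug exposure gives viability. Curves span 11 concentrations and are normalized to DMSO and empty wells. Activity is reported as area under the curve and its Z-transform within each cell line.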
On the technique in general: ATP-based viability assays read luminescence as a measure of living cells.

Assay [2] in a line: BET inhibitor-based combinations targeting novel dependencies in MECOM-rearranged (r) AML: OCI-AML3 cell line (AID 2202232).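 Also: series mostly up to about 46 µM; plate controls were DMSO vehicle wells for no effect and wells without cells for full effect; nearly all actives have a fitted effect of over 35% in size.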 The following applies: Potency: OCI-AML3 viability. In outline:
as §1

Assay [3] is described as follows: BET inhibitor-based combinations targeting novel dependencies in MECOM-rearranged (r) AML: UCSD-AML1 cell line (AID 2202235). Also: nearly all actives have a fitted effect of over 40% in size. Also: potency is read from the fitted curve at half-maximal effect. In outline: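 Luminescent ATP readout (CellTiter-Glo, 15 min at room temperature) after 48 hr drug exposure gave viability. Dose-response curves, normalized to DMSO and empty-well controls, were summarized as area under the curve and its mean-centred Z-score.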

Assay [4] can be described thus: BET inhibitor-based combinations targeting novel dependencies in MECOM-rearranged (r) AML: AML-191 cell line (AID 2202236; also: nearly all actives have a fitted effect of over 35% in size; also: potency is read from the fitted curve at half-maximal effect). In outline: as §1
The nature of assay [5]: BET inhibitor-based combinations targeting novel dependencies in MECOM-rearranged (r) AML: AML-194 cell line (AID 2202237;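 also: plate controls were vehicle wells for no effect and wells without cells for full effect; nearly all actives have a fitted effect of over 40% in size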). In outline: as §1
In assay [6] the target is Aldehyde dehydrogenase, mitochondrial (Homo sapiens) (UniProt P05091). Briefly: qHTS for Inhibitors of the Aldehyde Dehydrogenase Family (ALDH2) Confirmatory screens (AID 2061303; active = well fitted inhibition curve with a large enough effect; title and protocol of this record describe different tests; also: nearly all actives have a fitted effect of over 45% in size; also: potency is read from the fitted curve at half-maximal effect). (Quantitative high-throughput screening tests each substance at several concentrations.)
Assay [7] can be described thus: qHTS for Inhibitors of the Aldehyde Dehydrogenase Family (ALDH1A2, ALDH1A3, ALDH2, ALDH3A1) (AID 2061307). Also: nearly all actives have a fitted effect of over 50% in size.
In assay [8] the target is Aldehyde dehydrogenase, mitochondrial (Homo sapiens) (UniProt P05091). Briefly: qHTS for Inhibitors of the Aldehyde Dehydrogenase Family (ALDH2) Primary screen (AID 2061308). Also: nearly all actives have a fitted effect of over 55% in size. Also: potency is read from the fitted curve at half-maximal effect.
In assay [9] the target is Retinaldehyde dehydrogenase 3 (Homo sapiens) (UniProt P47895). Briefly: qHTS for Inhibitors of the Aldehyde Dehydrogenase Family (ALDH1A3) Confirmatory screens (AID 2061311). Also: nearly all actives have a fitted effect of over 60% in size. Also: potency is read from the fitted curve at half-maximal effect.
Assay [10] shares this target. Briefly: qHTS for Inhibitors of the Aldehyde Dehydrogenase Family (ALDH1A3) Primary screen (AID 2061315). Also: potency is read from the fitted curve at half-maximal effect.
Assay [11] has as its target Aldehyde dehydrogenase 1A1 (Homo sapiens) (UniProt P00352). Put plainly: qHTS for Inhibitors of the Aldehyde Dehydrogenase Family (ALDH1A1) Confirmatory screens (AID 2061316). Also: nearly all actives have a fitted effect of over 65% in size. Also: potency is read from the fitted curve at half-maximal effect.
Assay [12] addresses Retinal dehydrogenase 2 (Homo sapiens) (UniProt O94788). Put plainly: qHTS for Inhibitors of the Aldehyde Dehydrogenase Family (ALDH1A2) Confirmation screens (AID 2061314). Also: nearly all actives have a fitted effect of over 65% in size. Also: potency is read from the fitted curve at half-maximal effect.

Consider 22 compounds from PubChem BioAssay (NCATS).

Inconclusive results are not listed. A number with no mark means an inactive call. The source made the active and inactive calls. Unless noted, calls follow the shape of the dose curve; as a rule, active = well fitted curve in the direction sought with a large enough effect; inconclusive = small, poorly fitted or top-dose-only effect, or another doubt; inactive = no such curve, though single readings can be large; an effect the other way counts as inactive or inconclusive.

The viability is a read-out of living cells in per cent, often relative to untreated cells. On to `CC(=O)NCCC(=O)N[C@@H](CCC(N)=O)C(=O)N[C@@H](CO)C(=O)N[C@@H](CCC(N)=O)C(=O)N[C@@H](CCC(N)=O)C(=O)N[C@H](C(=O)N[C@@H](Cc1ccccc1)C(=O)N[C@]1(C)CCCCCCC=CCCC[C@@](C)(C(=O)N[C@@H](CCC(N)=O)C(=O)N[C@@H](CC(N)=O)C(N)=O)NC(=O)[C@H](CC(C)C)NC(=O)[C@H](CC(C)C)NC(=O)[C@@H](CCCNC(=N)N)NC(=O)[C@H](Cc2c[nH]c3ccccc23)NC(=O)[C@H](CC(C)C)NC(=O)[C@H](CC(N)=O)NC1=O)[C@H](C)O`, for which the viability in [1] was 109%. Moreover, the Potency result in assay [2], in assay [3], in assay [4] and in assay [5] was “inactive” throughout.
As for `O=C(O)c1cccc(-c2noc(-c3ccccc3F)n2)c1`, the Potency was 20.9 µM (active) in [1], 18.6 µM (active) in assay [3] and 20.9 µM (active) in assay [4].
`O=[N+]([O-])c1ccc(CNc2ccc([S+](=O)([O-])Nc3nccs3)cc2)c(O)c1`: the Potency entry in assay [6], in [7], in [8], in [9] and in assay [10] was “inactive” each time.
For `Nc1nnc(-c2cccc3ccccc23)o1`, the Potency entry in assay [6], in assay [7], in [8], in assay [9], in assay [10] and in [11] was “inactive” throughout.
Take `NC(=O)C1CCN(c2ncc(-c3ccc4c(c3)OCCO4)s2)CC1`: the Potency in assay [6] is 0.896 µM (active); in assay [7], 7.12 µM (active); in assay [9], 7.98 µM (active); in assay [12], 8.96 µM (active); in [11] it was 0.712 µM (active). Moreover, the Potency entry in assay [8] was “inactive”.
Turning to `COc1ccc(C2Nc3ccccc3C(=O)N2Cc2ccccc2)cc1COc1ccc(NC(=O)c2ccccc2)cc1` (stereo not drawn), the Potency result in assay [6], in assay [8], in [9] and in assay [10] was “inactive” in each case. In addition, in [7], the Potency was 1.59 µM (active).
With `O=C1Cc2cc(S(=O)(=O)N3CCN(c4ccc(C(F)(F)F)cc4)CC3)ccc2N1`, the Potency result in [6], in [7], in assay [8], in assay [9], in assay [10] and in [11] was “inactive” each time.
With `Cc1ccc(Cl)cc1NS(=O)(=O)c1cc2c(cc1F)NC(=O)CC2`, the Potency was 12.6 µM (active) in [6], 28.2 µM (active) in assay [7] and 12.6 µM (active) in assay [9]. In addition, the Potency entry in assay [8] and in assay [10] was “inactive” throughout.
Regarding `O=C(NCCN1CCCC1)[C@H](Cc1ccc(OS(=O)(=O)c2cccc3cnccc23)cc1)NS(=O)(=O)c1cccc2cnccc12`, the Potency entry in assay [6], in assay [7], in assay [8], in [9] and in [10] was “inactive” each time.
With `COc1ccc(C2=Nn3c(nnc3-c3ccc(OC)c(OC)c3)SC2)c(OC)c1`, the Potency result in [6], in assay [7], in assay [8], in assay [9] and in assay [10] was “inactive” each time. The Potency in assay [11] was 6.34 µM (active).
`O=C(O)c1cccc(-c2noc(-c3cccc(C(F)(F)F)c3)n2)c1`: the Potency entry in assay [6], in assay [8], in assay [12] and in assay [11] was “inactive” in each case. The Potency in assay [7] was 0.956 µM (active); in assay [9], 0.504 µM (active).
With `CN(Cc1ccco1)c1ncnc2ccc(-c3cccnc3)cc12`, the Potency entry in [6], in assay [7], in assay [8] and in assay [10] was “inactive” each time. Further, the Potency is 7.98 µM (active) in [9] and 11.3 µM (active) in assay [11].
Regarding `Oc1cccc2cc(C3CC3)cnc12`, the Potency result in assay [6], in [8] and in assay [10] was “inactive” each time. In addition, the Potency in assay [7] is 0.634 µM (active); in assay [9], 31.6 µM (active).
For the compound `O=C(O)c1cccc(-c2noc(-c3cccc(Cl)c3)n2)c1`, the Potency result in assay [6] and in assay [8] was “inactive” throughout. The results for the Potency in [7], in assay [9] and in assay [10] were 0.381 µM (active), 0.201 µM (active) and 0.562 µM (active), respectively.
As for `Cc1cc(C)nc(NC(=S)N2CCN(c3ccc4ccccc4c3)CC2)c1`, the Potency in [6] is 11.3 µM (active); in [7], 3.55 µM (active); in assay [8], 11.2 µM (active); in assay [9] it was 7.12 µM (active); in [12] it was 12.7 µM (active); in assay [11], 2.83 µM (active).
Consider `CN1CCc2sc(NC(=O)Cc3ccccc3)c(C(=O)Nc3ccc(Cl)cc3)c2C1`, for which the Potency result in assay [6], in assay [7], in [8], in [9] and in assay [10] was “inactive” in each case.
Turning to `O=C(Cc1ccc(Cl)c(Cl)c1)Nc1ccc(S(=O)(=O)Nc2cccc(C(=O)O)c2)cc1`, the Potency result in assay [6], in assay [7], in assay [8], in assay [9], in assay [10] and in assay [11] was “inactive” in each case.
Regarding `CCOC(=O)c1ccoc1-c1ccc2ncnc(NCc3ncc[nH]3)c2c1`, the Potency entry in assay [6], in [7], in assay [8], in assay [9] and in assay [10] was “inactive” in each case.
Consider `COc1cccc(C2c3c(ncn(-c4ccccc4C#N)c3=N)Oc3ccc4ccccc4c32)c1` (stereo not drawn), for which the Potency entry in [6], in assay [7], in assay [8] and in assay [10] was “inactive” in each case. For the same compound, the Potency in [9] is 25.2 µM (active).
Take `N#Cc1c(-c2ccc(F)cc2)no[n+]1[O-]`: the Potency result in assay [6], in assay [8], in [9] and in assay [10] was “inactive” in each case. In [7], the Potency was 12.7 µM (active).
As to `O=C1Nc2ccccc2/C1=C\c1cc(F)c(O)c(F)c1`, the Potency result in assay [6] and in assay [7] was “inactive” in each case. The Potency in assay [8] is 1.12 µM (active); in [9], 3.16 µM (active); in [12], 5.62 µM (active); in assay [11] it was 8.96 µM (active).
`N#Cc1ccc(-c2ccc(CNc3ccc(N4CCCCC4)cc3)o2)cc1`: the Potency in [6] is 0.0712 µM (active); in assay [7] it was 0.712 µM (active); in [9] it was 11.3 µM (active); in assay [12], 2.25 µM (active); in assay [11], 8.96 µM (active). Besides, the Potency result in assay [8] is “inactive”.
